Source: PubChem BioAssay (NCATS)
“And” between values parts separate entries of the source, which are not always exact repeats. Equal entries are not always repeated. Records with an inconclusive call do not appear. The source made the active and inactive calls. Unless noted, calls come from the whole dose curve; as a rule, active = well fitted curve in the direction sought with a large enough effect; inconclusive = small, poorly fitted or top-dose-only effect, or another doubt; inactive = no such curve, though single readings can be large; an effect the other way counts as inactive or inconclusive.

How the values were obtained:
[1] = qHTS Assay for Lipid Storage Modulators (AID 1519; calls by dose curve; for activity change, negative = inhibition: % is set by controls: 0 for no effect and ±100 for the full control effect); conditions: Drosophila S3 cells, BODIPY lipid droplet/cell ratio, laser cytometry, cells loaded with oleic acid
In short: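 Cells seeded at 5,000 per well were treated with compounds over a concentration series and loaded with oleic acid (400 uM, as added). Lipid droplet fluorescence (488 nm excitation, 500-530 nm channel) was read by laser-scanning cytometry and normalized to 20 uM Triacsin C.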

[2] = Counterscreen for APE1 Inhibitors: Fluorescent Dye Displacement Validation Assay (AID 1707); conditions: fluorescent dye displacement from DNA; series mostly up to 57.1 µM;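 note: plate controls were ThO with dsDNA and no compound for no effect and ThO without dsDNA for full effect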
In short: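 Assay buffer: Tris-HCl pH7.5 with 50mM NaCl, 2 mM MgCl2, 0.01% Tween-20. Dye 250 nM, duplex 50 nM final. Readout: decrease in ThO endpoint fluorescence, 480 nm excitation, 540 nm emission.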

[3] = target: Endonuclease 4 (Escherichia coli (strain K12)) (UniProt P0A6C1); experiment: Counterscreen for APE1 Inhibitors: qHTS Validation Assay for Inhibitors of Endonuclease IV (AID 1708); note: % is set by controls: 0 for no effect and ±100 for the full control effect; conditions: E. coli endonuclease IV, DNA cleavage fluorescence; series mostly up to 57.1 µM
In short: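 2 nM enzyme was preincubated with compounds for 15 min at room temperature in 50 mM Tris-HCl pH 7.5, 50 mM NaCl, 2 mM MgCl2, 1 mM DTT, 0.01% Tween-20. 50 nM THF-abasic TAMRA/BHQ-2 duplex substrate started the reaction.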

[4] = qHTS for differential inhibitors of proliferation of Plasmodium falciparum line 7G8 (AID 1815); conditions: Plasmodium falciparum 7G8 proliferation inhibition; series mostly up to 28.7 µM;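 note: parasite growth measured after three days of incubation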; note: potency is the fitted concentration of half-maximal effect;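 for activity change, negative = inhibition: plate controls were vehicle wells for no effect and reference inhibitor wells for full effect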
[5] = qHTS for differential inhibitors of proliferation of Plasmodium falciparum line GB4 (AID 1816); conditions: Potency: Plasmodium falciparum GB4 proliferation inhibition; series mostly up to 28.7 µM;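 note: parasite growth measured after 72 h incubation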; note: potency is the fitted concentration of half-maximal effect;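 for activity change, negative = inhibition: 0% = vehicle DMSO and -100% = reference inhibitor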
[6] = qHTS for differential inhibitors of proliferation of Plasmodium falciparum line 3D7 (AID 1876); note: potency is the fitted concentration of half-maximal effect; conditions: P. falciparum 3D7 proliferation inhibition; series mostly up to 28.7 µM
[7] = qHTS for differential inhibitors of proliferation of Plasmodium falciparum line D10 (AID 1877); conditions: series mostly up to 28.7 µM;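 note: parasites grown with compound for 72 h before DNA staining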; note: potency is the fitted concentration of half-maximal effect;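 for activity change, negative = inhibition: plate controls were vehicle wells for no effect and reference inhibitor wells for full effect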
[8] = qHTS for differential inhibitors of proliferation of Plasmodium falciparum line Dd2 (AID 1882); conditions: Potency: Plasmodium falciparum Dd2 proliferation inhibition; series mostly up to 28.7 µM; note: nearly all actives have a fitted effect of over 65% in size; note: potency is the fitted concentration of half-maximal effect;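 for activity change, negative = inhibition: compound exposure of 72 h on infected erythrocytes; plate controls were DMSO vehicle for no effect and 0.29 µM artemisinin for full effect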
In short: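 SYBR Green I DNA fluorescence read-out, ex 485/em 535 nm. Signals were normalized to 0.29 uM artemisinin and DMSO wells, then corrected using vehicle-only plates flanking each stack. Parasite growth ran 72 h in erythrocytes before lysis.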

[9] = target: DNA repair nuclease/redox regulator APEX1 (Homo sapiens) (UniProt P27695); experiment: qHTS Validation Assay for Inhibitors of the Human Apurinic/apyrimidinic Endonuclease 1 (APE1) (AID 1705;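 note: TAMRA fluorescence gain over two minutes as APE1 cuts a quenched THF abasic duplex; % is set by controls: 0 for no effect and ±100 for the full control effect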); conditions: purified APE1 endonuclease activity, fluorescence, titration; series mostly up to 57.1 µM
In short: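 Read-out: TAMRA fluorescence (525 nm ex, 598 nm em) from cleavage of a quenched THF abasic-site duplex, 50 nM final; activity taken as intensity change between third and first of three reads 60 s apart.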

[10] = qHTS for differential inhibitors of proliferation of Plasmodium falciparum line W2 (AID 1883); conditions: Potency: Plasmodium falciparum W2 proliferation inhibition; series mostly up to 28.7 µM;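 note: parasites grown with compound for 72 h before lysis and staining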; note: potency is the fitted concentration of half-maximal effect;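 for activity change, negative = inhibition: 0% = vehicle wells and -100% = control inhibitor wells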
[11] = measured here: cell count channel max response
[12] = measured here: lipid channel max response

DNA repair nuclease/redox regulator APEX1 (Homo sapiens), sequence (P27695 whole entry, looked up): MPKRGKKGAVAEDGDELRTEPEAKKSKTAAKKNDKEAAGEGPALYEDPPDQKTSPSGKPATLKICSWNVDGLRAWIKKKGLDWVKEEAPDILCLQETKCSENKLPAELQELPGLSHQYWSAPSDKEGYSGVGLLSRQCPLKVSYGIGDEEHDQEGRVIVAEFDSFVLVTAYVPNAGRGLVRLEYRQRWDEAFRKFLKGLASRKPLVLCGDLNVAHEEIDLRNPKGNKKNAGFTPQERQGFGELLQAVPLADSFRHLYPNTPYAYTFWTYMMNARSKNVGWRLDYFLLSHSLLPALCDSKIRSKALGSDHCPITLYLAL

CCCN(CCC)CCc1cccc2c1CC(=O)N2
9.72%: max response [1, 11]
11.6%: max response [1, 12]
inactive: activity change, negative = inhibition ([1]; at 57.5 µM (top of the series)) 5.49% | outcome [2] | Potency [3] | Potency [4] | Potency [5] | Potency [6] | Potency [7] | Potency [8]

Nc1ncn([C@@H]2O[C@H](CO)[C@@H](O)[C@H]2O)c(=O)n1
inactive: Potency [9] | outcome [2] | Potency [3] | Potency [4] | Potency [5] | Potency [6] | Potency [7] | Potency [8] | Potency [10]

NC(=O)c1ncn([C@@H]2O[C@H](CO)[C@@H](O)[C@H]2O)c1O
inactive: Potency [9] | outcome [2] | Potency [3] | Potency [4] | Potency [5] | Potency [6] | Potency [7] | Potency [8] | Potency [10]

CCN(CC)CCOCCOC(=O)C1(c2ccccc2)CCCC1
inactive: activity change, negative = inhibition ([1]; at 25.7 µM (top of the series)) -7.98% | activity change, negative = inhibition ([1]; at 57.5 µM (top of the series)) -1.81% and 10.4% and -0.577% | Potency [9] | outcome [2]
active: Potency [4] 3.16 µM | Potency [8] 2.24 µM | Potency [10] 0.794 µM

CC(C)(C)NCC(O)c1cc(O)cc(O)c1 (configuration not stated)
inactive: Potency [9] | outcome [2] | Potency [3] | Potency [4] | Potency [5] | Potency [6] | Potency [7] | Potency [8] | Potency [10]

CCN1CCC[C@H]1CNC(=O)c1c(O)c(Cl)cc(Cl)c1OC
inactive: Potency [9] | outcome [2] | Potency [3] | Potency [4] | Potency [5] | Potency [6] | Potency [7] | Potency [8]

CC1=C(C)C(=O)C(CCCCC#CCCCC#CCO)=C(C)C1=O
-21.4%: max response [1, 12]
active: Potency [4] 2.24 µM | Potency [5] 2.51 µM | Potency [6] 8.91 µM | Potency [7] 14.1 µM | Potency [8] 10 µM | Potency [10] 3.55 µM
-22.7%: max response [1, 11]
inactive: activity change, negative = inhibition ([1]; at 57.5 µM (top of the series)) 1.13% | outcome [2]

COc1ccc(CCN(C)CCCC(C#N)(c2cc(OC)c(OC)c(OC)c2)C(C)C)cc1OC (configuration not stated)
active: Potency [4] 7.08 µM | Potency [5] 6.31 µM | Potency [6] 3.16 µM | Potency [8] 3.55 µM | Potency [10] 2.24 µM
inactive: Potency [9] | outcome [2] | Potency [3]

O=C(O)CCCCCCCC(=O)O
inactive: Potency [9] | outcome [2] | Potency [3] | Potency [4] | Potency [5] | Potency [6] | Potency [7] | Potency [8] | Potency [10]

CN=C(NC#N)NCCSCc1nc[nH]c1C
inactive: activity change, negative = inhibition ([1]; at 57.5 µM (top of the series)) 0.49% and 5% | outcome [2] | Potency [3] | Potency [5] | Potency [6] | Potency [7] | Potency [8]
19.1% and 8.99%: max response [1, 11]
19.5% and 21.3%: max response [1, 12]

COc1cc(C(=O)OCCCN2CCCN(CCCOC(=O)c3cc(OC)c(OC)c(OC)c3)CC2)cc(OC)c1OC
active: Potency [4] 5.01 µM | Potency [5] 6.31 µM | Potency [6] 3.16 µM | Potency [7] 10 µM | Potency [8] 7.08 µM | Potency [10] 3.55 µM
11.7%: max response [1, 11]
8.49%: max response [1, 12]
inactive: activity change, negative = inhibition ([1]; at 25.7 µM (top of the series)) -0.679% | Potency [9]

CC(C)NCC(O)c1cc(O)cc(O)c1 (configuration not stated)
23% and -23.1%: max response [1, 12]
inactive: activity change, negative = inhibition ([1]; at 57.5 µM (top of the series)) 10.7% and 0.0278% | Potency [3] | Potency [4] | Potency [5] | Potency [6] | Potency [7] | Potency [8] | Potency [10]
8.74% and -21.1%: max response [1, 11]

OC(CCN1CCCCC1)(c1ccccc1)C1CCCCC1 (configuration not stated)
active: Potency [5] 10 µM | Potency [6] 10 µM | Potency [7] 12.6 µM | Potency [8] 3.55 µM | Potency [10] 3.16 µM
inactive: Potency [9] | outcome [2] | Potency [3]

COc1cc2c(cc1OC)-c1cc(=Nc3c(C)cc(C)cc3C)n(C)c(=O)n1CC2
active: Potency [4] 2.24 µM | Potency [5] 2.24 µM | Potency [6] 2 µM | Potency [7] 3.98 µM | Potency [8] 8.91 µM | Potency [10] 3.55 µM
inactive: Potency [9] | outcome [2] | Potency [3]

CNCCC(Oc1ccccc1OC)c1ccccc1 (configuration not stated)
active: Potency [4] 3.55 µM
inactive: Potency [9] | outcome [2] | Potency [3] | Potency [7]

O=C(O)CN(CCOCCOCCN(CC(=O)O)CC(=O)O)CC(=O)O
inactive: Potency [9] | outcome [2] | Potency [4] | Potency [5] | Potency [6] | Potency [7] | Potency [8] | Potency [10]

Cc1scc2c1N(C(=O)CN1CCN(C)CC1)c1ccccc1NC2=O
inactive: Potency [9] | outcome [2] | Potency [3] | Potency [8]
